{"source": "PubChem BioAssay (Tox21)", "note": "Inconclusive results are not listed. Values without a mark were called inactive. Calls come from the whole dose curve; as a rule, active = well fitted activation curve with a large enough effect in the repeat runs; inconclusive = weak or mixed curves; inactive = flat fitted curve, though single readings scatter. % is set by controls: 0 for no effect and ±100 for the full control effect.", "data": [{"test": "A CellTox Green Cytotoxicity Assay to monitor cytotoxicity in HEK293 cells - 16 hour (AID 1224888); note: nearly all actives have a fitted effect of over 35% in size", "conditions": "CellTox Green fluorescence; series mostly up to 76.8 µM; activity change: at the top concentration", "from_the_text": "National Center for Advancing Translational Sciences [NCATS]\nNIH Chemical Genomics Center [NCGC]\nU.S. Environmental Protection Agency [EPA]\nNational Institutes of Environmental Health Sciences [NIEHS]\nNational Toxicology Program [NTP]\nCell-based models are critical for drug discovery. Determining the natural cytotoxic effects resulting from test compounds is an essential research activity. A CellTox Green Cytotoxicity Assay to monitor cytotoxicity in real time of continues cell culture during 40 hours of the compound treatment was used to screen Tox21 10K library compounds in Hek293 cells. CellTox Green Cytotoxicity Assay is a nonlytic, homogeneous, biofluorescent method to measure cytotoxicity in cell culture after experimental manipulation. The assay system uses a proprietary asymmetric cyanine dye that is excluded from viable cells but preferentially stains the dead cell's DNA. […] Viable cells produce no appreciable increases in fluorescence. Therefore, the fluorescence signal produced by the binding interaction with dead cell DNA is proportional to cytotoxicity.\nThe mixture of Hek293 cell suspension and reagents were dispensed at 600cells/6 ul/well in 1536-well tissue culture treated black solid bottom plates using a Multidrop dispenser. After the assay plates were incubated at a 37 C/5% CO2 incubator for 5 hours, 23 nL of compounds dissolved in DMSO, positive and negative controls was transferred to the assay plate by a pintool work station. The plates were incubated at 37 C for 40 hours. The fluorescence intensity were measured at 0h, 8h, 16h, 24h, 32h and 40h time points using ViewLux plate reader during compound treatment.", "values": [{"smiles": "Clc1cc(Cl)c(Cl)c(Cl)c1Cl", "activity change": "0.161%"}, {"smiles": "NS(=O)(=O)c1cc2c(cc1C(F)(F)F)NCNS2(=O)=O", "activity change": "4.2% [at 35.3 µM, active compounds read high]"}, {"smiles": "O=C(O)/C=C(\\CC(=O)O)C(=O)O", "activity change": "1.57% [at 35.3 µM, active compounds read high]"}, {"smiles": "CC(=O)Oc1ccc(C(C)=O)cc1", "activity change": "7.56%"}, {"smiles": "CC(C)OC(=O)C(C(=O)OC(C)C)=C1SC=CS1", "activity change": "-0.441% [at 35.3 µM, active compounds read high]"}, {"smiles": "CCC(C)c1nccnc1OC", "note": "(stereo not given)", "activity change": "0.665%"}, {"smiles": "CCCCCCCCCCCC(C)=O", "activity change": "-9.29%"}, {"smiles": "Cc1ccc(Br)cc1", "activity change": "7.9%"}, {"smiles": "CC(C)(C)C(=O)NCCCC(=O)O", "activity change": "-15.3% [at 35.3 µM, active compounds read high]"}, {"smiles": "C[C@H]1COc2c(C3(N)CC3)c(F)cc3c(=O)c(C(=O)O)cn1c23", "activity change": "-4.09% [at 35.3 µM, active compounds read high]"}, {"smiles": "COC(C)(C)CC(C)=O", "activity change": "3.68%"}, {"smiles": "COC(=O)c1cc(Cl)c(NC(C)=O)cc1OC", "activity change": "-0.13% [at 35.3 µM, active compounds read high]"}, {"smiles": "NCC1CCC(C(=O)Oc2ccc(CCC(=O)O)cc2)CC1", "note": "(stereo not given)", "activity change": "1.04% [at 35.3 µM, active compounds read high]"}, {"smiles": "O=C1CCCc2c(O)cccc21", "activity change": "-8.7% [at 35.3 µM, active compounds read high]"}, {"smiles": "CC(C)(C)OC(=O)c1ccccc1C(=O)O", "activity change": "-9.24%"}, {"smiles": "CC(=O)O[C@@H]1CC2C3CCc4cc(OC(=O)c5ccccc5)ccc4C3CCC2(C)[C@H]1OC(C)=O", "note": "(stereo not given in full)", "activity change": "5.1% [at 35.3 µM, active compounds read high]"}, {"smiles": "CC(=O)OC/C=C(/C)CCC=C(C)C", "activity change": "6.76%"}, {"smiles": "CCc1ncc(C)[nH]1", "activity change": "-1.96%"}, {"smiles": "CCOc1ccccc1OCCN[C@H](C)Cc1ccc(OC)c(S(N)(=O)=O)c1", "activity change": "-12.8% [at 35.3 µM, active compounds read high]"}, {"smiles": "CCOC(=O)[C@H](CCc1ccccc1)N[C@H]1CS[C@H](c2cccs2)CN(CC(=O)O)C1=O", "activity change": "0.134% [at 35.3 µM, active compounds read high]"}, {"smiles": "O=CN1CCCCC1", "activity change": "-0.0308%"}, {"smiles": "Cc1cc(=O)oc2cc(O[C@@H]3SC[C@@H](O)[C@H](O)[C@H]3O)ccc12", "activity change": "-13.9% [at 35.3 µM, active compounds read high]"}, {"smiles": "C=CC(=O)OCCOCCOCC", "activity change": "-0.0763%"}, {"smiles": "O=S(=O)(O)c1ccc(Cl)cc1", "activity change": "0.0127%"}, {"smiles": "CC(=O)OC1CCC(C(C)(C)C)CC1", "note": "(stereo not given)", "activity change": "10.6%"}, {"smiles": "CCCCN1C(=O)c2ccccc2C1=O", "activity change": "-5.35%"}, {"smiles": "CC12CCCC=C1C(=O)OC2=O", "note": "(stereo not given)", "activity change": "5.21%"}, {"smiles": "COC(=O)c1ccc(NC(C)=O)cc1OC", "activity change": "-5.06% [at 35.3 µM, active compounds read high]"}, {"smiles": "CC(C)c1cc(C(C)C)cc(C(C)C)c1", "activity change": "0.0389%"}, {"smiles": "C=CCCCCCCCCOC(C)=O", "activity change": "6.41%"}, {"smiles": "Cc1ccccc1C#N", "activity change": "-6.22%"}, {"smiles": "COc1ccc(Cl)cc1C", "activity change": "-6.83%"}, {"smiles": "CCCC[O][Al]([O]CCCC)[O]CCCC", "activity change": "-5.97%"}, {"smiles": "COCc1nnc(-c2ccc[n+]([O-])c2)n1-c1c(Cl)c(Cl)cc2[nH]c(=O)c(=O)[nH]c12", "activity change": "-12.5%"}, {"smiles": "Cc1ccc(NC(N)=O)cc1", "activity change": "-4.25%"}, {"smiles": "CC1(C)CC(N)CC(C)(C)N1", "activity change": "-0.217%"}, {"smiles": "CCCCCCC(=O)c1ccccc1", "activity change": "8.06%"}, {"smiles": "C[C@@H]1CC[C@@]2(OC1)O[C@H]1C[C@H]3[C@@H]4CC[C@H]5C[C@@H](O)CC[C@]5(C)[C@H]4CC(=O)[C@]3(C)[C@H]1[C@@H]2C", "activity change": "-0.0716% [at 6.97 µM, active compounds read high]"}, {"smiles": "CN(C)c1cc(NC(=O)CNC(C)(C)C)c(O)c2c1C[C@H]1C[C@H]3[C@H](N(C)C)C(=O)C(C(N)=O)=C(O)[C@@]3(O)C(=O)C1=C2O", "activity change": "1% [at 35.3 µM, active compounds read high]"}, {"smiles": "CCOC(=O)c1ccc(N(C)C)cc1", "activity change": "-3.52%"}]}]}
